Rtt109 HAT inh = inhibitors of Candida albicans Rtt109/Vps75 histone acetyltransferase; Q5AAJ8; purified Rtt109/Vps75, ThioGlo CoA-SH fluorescence, 4 h; inhibition, % at 34.9 µM; 330,000 compounds, 0.16% hits;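 active = inhibition of at least 50% in every replicate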
Target sequence (Q5AAJ8 whole entry, looked up): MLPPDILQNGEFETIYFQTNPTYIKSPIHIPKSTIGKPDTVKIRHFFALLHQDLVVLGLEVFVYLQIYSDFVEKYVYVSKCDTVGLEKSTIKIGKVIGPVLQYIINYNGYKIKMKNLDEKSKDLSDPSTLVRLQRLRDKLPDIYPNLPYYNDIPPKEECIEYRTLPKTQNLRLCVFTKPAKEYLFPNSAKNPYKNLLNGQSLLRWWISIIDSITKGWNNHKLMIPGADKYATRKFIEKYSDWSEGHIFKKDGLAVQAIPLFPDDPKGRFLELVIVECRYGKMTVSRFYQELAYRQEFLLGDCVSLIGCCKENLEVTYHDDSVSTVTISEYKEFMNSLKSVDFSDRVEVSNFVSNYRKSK
dFosB act = enhances mouse delta FosB homodimer DNA binding | P13346 | purified delta FosB, TAMRA-CDK5 oligo fluorescence polarization; percent of positive-control signal above neutral wells | activation, % at 25 µM | 340,000 compounds, 0.99% hits | AID 493131;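 active = mean activation above about 17%, with every replicate also reaching it, limit read from the data, passing the limit was not always enough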
CDK5 p35 inh = CDK5/p35 (human) kinase inhibition. Recombinant CDK5/p35, ADP-Glo luminescence, 60 min. inhibition, % at 10 µM. 330,000 compounds, 0.01% hits;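 active = highest replicate inhibition of at least 50% and at least 75% of replicates reaching 50%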
DYRK1A inh = Dyrk1A (rat) kinase inhibition; Q63470; AID 504441; inhibition, % at 12.5 µM; 310,000 compounds, 0.43% hits; ADP-Glo luminescence, NFATc1 peptide; in the data active = inhibition above about 50%
SMARCA2 activ = activators of SMARCA2 function; activation, % at 9.1 µM; 370,000 compounds, 1% hits; MG213 cells, MMTV-luciferase reporter, dexamethasone, overnight; in the data active = activation above about 7.8%
esBAF inh = blocks esBAF chromatin remodeling in mouse ES cells; reporter increase, % at 12.5 µM; 350,000 compounds, 2% hits; Bmi1-luciferase knock-in reporter, 24 h; 100% = twice the neutral-well signal; in the data active = activation above about 40%;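 note: a rise in the Bmi1 reporter signal indicates esBAF inhibition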
Each line names hits and unclear results; the compound was inactive in the other large screens. Compounds with a hit are over-represented: about 3.2% of the library has one in this group of screens.

CC(C)(C)NC(=O)C(=O)N/N=C/c1cccs1	esBAF inh 46
COc1ccc(Cc2c(-c3cccc(Br)c3)nc3ccc(Cl)cn23)c(C)c1	esBAF inh 57.7 (no result: Rtt109 HAT inh, dFosB act, CDK5 p35 inh, DYRK1A inh)
O=C(/C=C/Nc1ccccc1Oc1ccccc1)c1ccco1	SMARCA2 activ 7.9
COC(=O)c1c(NC(=O)CN2CCOCC2)sc2c1CCC(C)C2 (stereo unspecified)	esBAF inh 61.6
Cc1cccnc1Nc1nc(-c2ccc(O)cc2)cs1	esBAF inh 58
Cc1ccc(NC(=O)c2ccc(NCCN)c([N+](=O)[O-])c2)cc1Cl	dFosB act 39.0 (no result: esBAF inh)
COc1cccc(-c2cnc3c(c2)C(=O)N([C@H](C)CO)C[C@H](C)[C@@H](CN(C)CC2CCCC2)O3)c1	none (no result: Rtt109 HAT inh, dFosB act, CDK5 p35 inh, DYRK1A inh, SMARCA2 activ)
O=C(Nc1nc2ccccc2s1)c1ccccc1[N+](=O)[O-]	esBAF inh 50
CCOc1ccc(/C=N/NS(=O)(=O)c2ccc(C)cc2)cc1OC	none
Cc1ccc(-c2noc(C3CCCN(C(=O)c4ccccc4Br)C3)n2)cc1 (stereo unspecified)	esBAF inh 51
CCCCCCCCCCCCCCCC[n+]1ccc(C(N)=O)cc1	dFosB act 45 (no result: esBAF inh)
COc1ccc(Cn2c(=O)[nH]c3cc(C(=O)N4CCN(c5ccccc5OC)CC4)ccc3c2=O)cc1	none (no result: SMARCA2 activ)
CCOC(=O)N/N=C/C(Cl)=C/c1ccccc1	esBAF inh 56 (no result: DYRK1A inh)
COCCn1c(C)cc(C(=O)CSc2nc3ccccc3c(=O)n2Cc2ccco2)c1C	esBAF inh 96.6
CCn1c2ccccc2c2cc(NC(=O)C(=O)N3CCOCC3)ccc21	esBAF inh 71
COc1nc(Nc2nc3ccccc3c(=O)[nH]2)nc2ccc(C)cc12	none (no result: esBAF inh)
COCC(=O)Nc1sc2c(c1C(=O)OC)CCC(C)C2 (stereo unspecified)	none
O=C(Nc1ccc(N2CCCCC2)c(Cl)c1)c1cccnc1	esBAF inh 48.6
CCC(=O)Nc1nnc(/C=C/c2ccccc2)s1	esBAF inh 61
CC(C)(C)C(=O)NC(=S)NCCc1ccccc1	esBAF inh 43
COc1cccc(-c2cc(C(=O)N3C(C)CCCC3C)no2)c1 (stereo unspecified)	esBAF inh 49
C[C@H]1CN([C@@H](C)CO)C(=O)c2cccc(NS(=O)(=O)c3ccccc3)c2O[C@@H]1CN(C)S(=O)(=O)c1cccs1	none (no result: Rtt109 HAT inh, dFosB act, CDK5 p35 inh, DYRK1A inh, SMARCA2 activ)
CC1Cc2ccccc2N1S(=O)(=O)c1cccc(C(=O)N2CCCCC2)c1 (stereo unspecified)	none (no result: esBAF inh)
CCCCCCCCCCCCCCCC[n+]1ccc(/C=N/O)cc1	dFosB act 38 (no result: esBAF inh)
O=C(c1ccco1)N1CCC(c2ccccc2)C1 (stereo unspecified)	esBAF inh 54
COCCNC(=O)C[C@@H]1CC[C@H]2[C@H](COc3ccc(NC(C)=O)cc3C(=O)N2C)O1	none (no result: Rtt109 HAT inh, dFosB act, CDK5 p35 inh, DYRK1A inh, SMARCA2 activ)
CC(=O)Nc1nc2c(C)cc(NC(=O)C3CCCCC3)cc2s1	esBAF inh 60
CCC(=O)N[C@H]1C=C[C@H](CC(=O)NCCN2CCCCC2)O[C@H]1CO	none (no result: Rtt109 HAT inh, dFosB act, CDK5 p35 inh, DYRK1A inh, SMARCA2 activ)
O=C(Nc1ccc2c(c1)OCO2)N[C@H]1CC[C@@H](CCNC(=O)C2CC2)O[C@@H]1CO	none (no result: Rtt109 HAT inh, dFosB act, CDK5 p35 inh, DYRK1A inh, SMARCA2 activ)
CCOC(=O)CSCC(=O)Nc1nnc(-c2cccc([N+](=O)[O-])c2)s1	none
CO[C@H]1CN(C)C(=O)c2cc(NC(C)=O)ccc2OC[C@@H](C)NC[C@H]1C	none (no result: Rtt109 HAT inh, dFosB act, CDK5 p35 inh, DYRK1A inh, SMARCA2 activ)
O=C(COC(=O)C1CC2CCCC(C1)C2=O)Nc1ccc(F)c(Cl)c1 (stereo unspecified)	none
COc1ccc(NC(=O)Nc2ccc3c(c2)C(=O)N([C@@H](C)CO)C[C@H](C)[C@H](CN(C)Cc2ccccc2)O3)cc1	none (no result: Rtt109 HAT inh, dFosB act, CDK5 p35 inh, DYRK1A inh, SMARCA2 activ)
COc1ccccc1CNc1ncccc1[N+](=O)[O-]	none
O=C(Nc1nc(-c2ccccn2)cs1)C1COc2ccccc2O1 (stereo unspecified)	none
COc1cccc(C(=O)O/N=C(\N)c2ccncc2)c1	SMARCA2 activ 7.8
O=C1NN(c2ccc(F)c(Cl)c2)C(=O)/C1=C\c1cccc(OC(=O)c2cccs2)c1	Rtt109 HAT inh 84.3

High-throughput results (PubChem BioAssay)
